The values below come from the supplement of paper PMC12819154, “High-throughput peptide-centric local stability assay extends protein–ligand identification to membrane proteins, tissues and bacteria” (Nature Structural & Molecular Biology, 2025).

Sequence of UniProt Q7TMR0 (Q7TMR0 whole entry): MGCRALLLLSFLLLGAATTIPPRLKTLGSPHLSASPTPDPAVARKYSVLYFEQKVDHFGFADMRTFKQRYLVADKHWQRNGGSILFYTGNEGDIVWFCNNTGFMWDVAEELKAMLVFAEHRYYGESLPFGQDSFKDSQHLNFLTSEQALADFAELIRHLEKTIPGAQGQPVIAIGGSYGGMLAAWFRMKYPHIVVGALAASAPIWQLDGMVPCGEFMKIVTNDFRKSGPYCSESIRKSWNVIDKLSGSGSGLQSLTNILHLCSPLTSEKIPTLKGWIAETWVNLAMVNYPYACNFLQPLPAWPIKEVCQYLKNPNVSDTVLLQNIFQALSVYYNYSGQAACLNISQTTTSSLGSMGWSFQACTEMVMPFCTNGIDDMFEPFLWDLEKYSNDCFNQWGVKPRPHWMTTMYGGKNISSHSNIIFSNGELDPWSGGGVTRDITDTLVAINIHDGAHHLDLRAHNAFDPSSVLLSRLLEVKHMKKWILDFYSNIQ
Sequence of UniProt P11798 (P11798 whole entry): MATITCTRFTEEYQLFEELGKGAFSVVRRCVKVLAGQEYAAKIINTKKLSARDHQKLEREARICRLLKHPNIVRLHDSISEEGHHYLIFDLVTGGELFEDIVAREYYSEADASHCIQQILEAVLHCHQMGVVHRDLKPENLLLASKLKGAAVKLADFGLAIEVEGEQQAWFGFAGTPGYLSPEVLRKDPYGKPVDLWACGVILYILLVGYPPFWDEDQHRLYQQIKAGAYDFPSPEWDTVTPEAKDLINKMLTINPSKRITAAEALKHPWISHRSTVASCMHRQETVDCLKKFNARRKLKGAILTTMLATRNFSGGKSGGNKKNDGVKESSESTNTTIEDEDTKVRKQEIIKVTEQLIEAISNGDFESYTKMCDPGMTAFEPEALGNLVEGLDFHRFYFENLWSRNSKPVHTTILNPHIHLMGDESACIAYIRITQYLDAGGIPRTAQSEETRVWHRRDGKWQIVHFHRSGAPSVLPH
Sequence of UniProt P34928 (P34928 whole entry): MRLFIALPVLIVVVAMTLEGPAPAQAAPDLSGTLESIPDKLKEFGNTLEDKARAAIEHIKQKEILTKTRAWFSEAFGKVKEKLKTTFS
Sequence of UniProt P12710 (P12710 whole entry): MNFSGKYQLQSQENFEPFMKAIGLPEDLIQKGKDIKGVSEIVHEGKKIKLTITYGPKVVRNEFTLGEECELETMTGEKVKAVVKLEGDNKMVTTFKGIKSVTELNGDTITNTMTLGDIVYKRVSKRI
Sequence of UniProt Q64133 (Q64133 whole entry): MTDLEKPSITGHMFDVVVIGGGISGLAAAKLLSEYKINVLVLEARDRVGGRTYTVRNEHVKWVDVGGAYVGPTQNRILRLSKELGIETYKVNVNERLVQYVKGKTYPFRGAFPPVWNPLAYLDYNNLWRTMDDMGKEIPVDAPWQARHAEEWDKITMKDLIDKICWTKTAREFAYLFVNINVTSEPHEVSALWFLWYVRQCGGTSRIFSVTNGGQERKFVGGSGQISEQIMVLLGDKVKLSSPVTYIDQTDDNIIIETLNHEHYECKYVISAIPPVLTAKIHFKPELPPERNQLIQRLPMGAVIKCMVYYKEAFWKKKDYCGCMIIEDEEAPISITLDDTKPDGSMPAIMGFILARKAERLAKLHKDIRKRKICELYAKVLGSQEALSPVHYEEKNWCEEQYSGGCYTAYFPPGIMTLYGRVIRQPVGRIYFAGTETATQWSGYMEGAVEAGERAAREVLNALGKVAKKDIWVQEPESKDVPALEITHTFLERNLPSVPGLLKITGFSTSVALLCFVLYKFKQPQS
Sequence of UniProt Q99J95 (Q99J95 whole entry): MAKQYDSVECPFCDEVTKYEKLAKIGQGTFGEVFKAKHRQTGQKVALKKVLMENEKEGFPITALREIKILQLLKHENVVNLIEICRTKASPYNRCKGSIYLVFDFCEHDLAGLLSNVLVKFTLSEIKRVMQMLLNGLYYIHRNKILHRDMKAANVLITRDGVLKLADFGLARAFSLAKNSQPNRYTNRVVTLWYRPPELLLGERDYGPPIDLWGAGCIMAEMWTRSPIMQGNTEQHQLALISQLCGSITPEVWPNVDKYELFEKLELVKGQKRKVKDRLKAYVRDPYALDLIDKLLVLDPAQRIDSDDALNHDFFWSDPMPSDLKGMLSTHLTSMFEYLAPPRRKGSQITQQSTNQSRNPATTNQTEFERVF

Compound in the assay: CN[C@@H]1C[C@H]2O[C@@](C)([C@@H]1OC)n1c3ccccc3c3c4c(c5c6ccccc6n2c5c31)C(=O)NC4 [staurosporine]
In words: log2 fold change of tryptic peptide abundance, ligand vs vehicle (limited proteolysis) (log2 ratio); higher = more trypsin-susceptible (destabilized). The settings on record: ligand concentration: 20 uM; sample: mouse liver crude lysate; replicate design: treated separately.
As for “UniProt P12710 (peptide sequence: DIKGVSEIVHEGK, peptide start residue: 34)”, the log2 fold change amounted to 0.719.

As to “UniProt Q7TMR0 (peptide sequence: AHNAFDPSSVLLSR, peptide start residue: 459)”, the log2 fold change was determined as 0.784.

“UniProt P34928 (peptide sequence: AWFSEAFGK, peptide start residue: 70)”: the log2 fold change was found to be 0.496.

In the case of “UniProt P11798 (peptide sequence: DLKPENLLLASK, peptide start residue: 136)”, the log2 fold change is -3.02.

Consider “UniProt Q99J95 (peptide sequence: IGQGTFGEVFK, peptide start residue: 25)”, for which the log2 fold change is -1.

With “UniProt Q64133 (peptide sequence: ELGIETYK, peptide start residue: 83)”, the log2 fold change was -0.486.
